hcDAF12 agonist = activates DAF-12 receptor from parasite H. contortus | HEK293 hcDAF-12 lit1-tk-luc reporter, luminescence; 0% DMSO, 100% Δ7-dafachronic acid | activation, % at 6.8 µM | 370,000 compounds, 1.4% hits | AID 652067;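 active = activation above the mean of all tested compounds plus 3 SD, cut at about 5.5% in these data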
hgDAF-12 ag = activates the H. glycines DAF-12 receptor ligand-binding domain; AID 687014; 370,000 compounds, 1.8% hits; activation, % at 6.8 µM; HEK293 GAL4-hgDAF12 UAS-luciferase reporter, agonist luminescence; normalized to butyrate control;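 active = activation above a cutoff set at the mean of all screened compounds plus 3 SD, cut at about 10% in these data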
SMARCA2 act = increases SMARCA2 function in MMTV reporter cells | activation, % at 9.1 µM | MG213 cells, MMTV-luciferase reporter, dexamethasone, overnight | 370,000 compounds, 1% hits | AID 652017; in the data active = activation above about 7.8%
DAX1 inh-1 = NR0B1 (DAX1) inhibition; P51843; 340,000 compounds, 0.99% hits; AID 504766; inhibition, % at 6.75 µM; HEK293 Gal4-DAX1 luciferase reporter, luminescence;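 active = inhibition above the mean over all tested compounds plus 3 SD, cut at about 4.2% in these data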;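 note: inhibition shows as a rise in luminescence from relieved DAX1 repression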
DAX1 inh-2 = inhibitors of DAX1 repression of SF-1 activated StAR promoter | HEK293T StAR-luciferase reporter, SF-1/DAX-1 repression relief | inhibition, % at 6.8 µM | 370,000 compounds, 1.1% hits;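 active = inhibition above the mean over all tested compounds plus 3 SD, cut at about 3.6% in these data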;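 note: higher inhibition means more luminescence from relief of DAX-1 repression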
ssDAF12 agonist = S. stercoralis DAF-12 activation, primary screen; activation, % at 6.8 µM; HEK293 ssDAF-12/GRIP1 lit1-tk-luc reporter, luminescence; % of 3 µM dafachronic acid response; AID 652126; 370,000 compounds, 1% hits;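 active = activation above the mean over all tested compounds plus 3 SD, cut at about 0.9% in these data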
LXR ag = activates human LXR-beta, counter-screen for hcDAF-12 agonists; shares compounds with hcDAF12 agonist; HEK293 Gal4-LXR tk-luc reporter, luminescence, 24 h; normalized: DMSO 0%, positive control 100%; activation, % at 6.8 µM; 3,400 tested, under 10 active;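 active = mean percent activation of the reporter above a cutoff set as the average over tested compounds plus their standard deviation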
Target sequence (P55055 whole entry, looked up, the tested form may be a part): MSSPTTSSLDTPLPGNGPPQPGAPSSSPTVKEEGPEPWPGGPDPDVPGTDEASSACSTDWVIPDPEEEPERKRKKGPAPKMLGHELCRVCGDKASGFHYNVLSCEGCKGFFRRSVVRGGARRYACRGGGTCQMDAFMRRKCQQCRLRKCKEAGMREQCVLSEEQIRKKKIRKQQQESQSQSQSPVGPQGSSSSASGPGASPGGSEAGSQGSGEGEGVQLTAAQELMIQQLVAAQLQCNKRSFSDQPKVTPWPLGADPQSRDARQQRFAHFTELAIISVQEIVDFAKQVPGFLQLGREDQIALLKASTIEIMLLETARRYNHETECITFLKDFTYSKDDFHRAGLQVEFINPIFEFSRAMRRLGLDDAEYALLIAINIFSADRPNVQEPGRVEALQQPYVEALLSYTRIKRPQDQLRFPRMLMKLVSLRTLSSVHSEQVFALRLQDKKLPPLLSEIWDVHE
hcDAF12 conf = confirmation of H. contortus DAF-12 agonists; shares compounds with hcDAF12 agonist; AID 743032; 3,400 compounds, 61% hits; HEK293 hcDAF-12 lit1-tk-luc reporter, luminescence; % of Δ7-dafachronic acid response; activation, % at 6.8 µM;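 active = mean activation across triplicate tests above the threshold derived from the earlier primary screen, cut at about 5.5% in these data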
Hits are given with their value. Hits are enriched below; roughly 4.8% of the tested compounds scored in any of these assays.

`C/C(=N\NC(=S)Nc1ccc(C)c(C)c1)c1ccc(N2CCOCC2)cc1` gave hcDAF12 agonist 6.9, hgDAF-12 ag inactive, SMARCA2 act inactive, DAX1 inh-1 inactive, DAX1 inh-2 inactive, ssDAF12 agonist inactive, LXR ag inactive and hcDAF12 conf inactive.
`C/C(CC(=O)Nc1ccc(Cl)cc1C(F)(F)F)=N\NC(N)=S` gave hcDAF12 agonist inactive, hgDAF-12 ag inactive, SMARCA2 act inactive, DAX1 inh-2 inactive and ssDAF12 agonist inactive.
Cc1cc(=O)[nH]c(N/N=C/c2c[nH]c3ccccc23)n1 was read as hcDAF12 agonist 7.2, hgDAF-12 ag inactive, SMARCA2 act inactive, DAX1 inh-1 inactive, DAX1 inh-2 inactive, ssDAF12 agonist inactive, LXR ag inactive and hcDAF12 conf inactive.
For CCNC(=O)COC(=O)/C=C/c1cccc(F)c1 the results were hcDAF12 agonist inactive, hgDAF-12 ag inactive, SMARCA2 act inactive, DAX1 inh-1 inactive, DAX1 inh-2 inactive and ssDAF12 agonist inactive.
`CCCOc1ccc(OCCSc2ncccn2)cc1` gave hcDAF12 agonist 6.8, hgDAF-12 ag inactive, SMARCA2 act inactive, DAX1 inh-1 inactive, DAX1 inh-2 inactive, ssDAF12 agonist inactive, LXR ag inactive and hcDAF12 conf inactive.
For O=C(O)c1cc(O)c2c(c1)C(=O)c1cccc(O)c1C2=O the results were hcDAF12 agonist inactive, hgDAF-12 ag inactive, SMARCA2 act inactive, DAX1 inh-1 inactive, DAX1 inh-2 inactive and ssDAF12 agonist inactive.
`COc1ccc(NC(=O)CSc2nc(C)cc(C)n2)cc1` gave hcDAF12 agonist inactive, hgDAF-12 ag inactive, SMARCA2 act inactive, DAX1 inh-1 inactive, DAX1 inh-2 inactive and ssDAF12 agonist inactive.
`NC(=O)c1ccccc1OCc1nc2ccccc2s1` gave hcDAF12 agonist 14, hgDAF-12 ag 13, SMARCA2 act inactive, DAX1 inh-1 inactive, DAX1 inh-2 inactive, ssDAF12 agonist inactive, LXR ag inactive and hcDAF12 conf 14.
`Cc1ccc(/C=N/Nc2nnc(Cl)c3ccccc23)cc1` gave hcDAF12 agonist 11, hgDAF-12 ag inactive, SMARCA2 act inactive, DAX1 inh-1 inactive, DAX1 inh-2 inactive, ssDAF12 agonist 3.7, LXR ag inactive and hcDAF12 conf 18.
Screening COc1ccccc1N1CCN(C(=O)c2[nH]c(C(F)(F)F)nc2-c2ccccc2)CC1 returned hcDAF12 agonist inactive, hgDAF-12 ag inactive, SMARCA2 act inactive, DAX1 inh-2 inactive and ssDAF12 agonist inactive.
Screening COc1ccccc1-n1cc2ccc([N+](=O)[O-])cc2n1 returned hcDAF12 agonist 8.6, hgDAF-12 ag inactive, SMARCA2 act inactive, DAX1 inh-1 inactive, DAX1 inh-2 inactive, ssDAF12 agonist inactive, LXR ag inactive and hcDAF12 conf 6.6.
Screening COc1ccc(OC)c(NC(=O)COC(=O)c2n[nH]c3ccccc23)c1 returned hcDAF12 agonist inactive, hgDAF-12 ag inactive, SMARCA2 act inactive, DAX1 inh-1 inactive, DAX1 inh-2 inactive and ssDAF12 agonist inactive.
O=C(Nc1nnc(SCc2ccc(Cl)cc2)s1)c1ccco1 was read as hcDAF12 agonist 6.9, hgDAF-12 ag inactive, SMARCA2 act inactive, DAX1 inh-1 inactive, DAX1 inh-2 inactive, ssDAF12 agonist inactive, LXR ag inactive and hcDAF12 conf inactive.
For CCSc1nnc(NS(=O)(=O)c2ccc(OC)cc2)s1 the results were hcDAF12 agonist inactive, hgDAF-12 ag inactive, SMARCA2 act inactive, DAX1 inh-1 inactive, DAX1 inh-2 inactive and ssDAF12 agonist inactive.
Screening O=C(CSCC(=O)c1ccccc1)Nc1ccccc1Cl returned hcDAF12 agonist inactive, hgDAF-12 ag inactive, SMARCA2 act inactive, DAX1 inh-1 inactive, DAX1 inh-2 inactive and ssDAF12 agonist inactive.

Assay outcomes deposited in PubChem BioAssay by The Scripps Research Institute Molecular Screening Center.
